Hits are enriched below; roughly 2.2% of the tested compounds scored in any of these assays.
IEC-6 tox-1: cytotoxicity in IEC-6 intestinal epithelial cells, primary screen, cytotoxicity control for KLF5 inhibitor project, cell-based, luminescence | 290,000 tested, 0.78% active | inhibition, % at 5 µM | AID 1825, 2009 | IEC-6 cytotoxicity, luminescence viability
aSyn UTR inh: MLPCN primary screen, SNCA 5' untranslated region. AID 1813, 2009. alpha-synuclein 5'UTR reporter, inhibitor activity. 300,000 tested, 0.82% active. inhibition, % (tested at 7.5 µM); in the data active means inhibition above about 60%;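 further: H4 neuroglioblastoma cells stably carrying SNCA 5'UTR luciferase fusion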
APP 5UTR inh: inhibitors of APP translation via 5'UTR reporter, primary screen, APP 5'UTR luciferase, SH-SY5Y cells. SH-SY5Y APP 5'UTR-luciferase reporter, luminescence. inhibition, % at 2 µM. 190,000 tested, 0.82% active;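 active means inhibition above a set limit, derived from the sample mean plus 3 SD, cut at about 45% in these data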
KLF5 inh: KLF5 expression inhibitors, primary screen, DLD-1 cells, luminescence | 290,000 tested, 0.23% active | DLD-1 KLF5 promoter-luciferase reporter | inhibition, % at 5 µM;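 active means inhibition above a per-plate limit of that plate's mean compound inhibition plus 3 SD, cut at about 60% in these data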;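 further: higher means less KLF5 promoter-driven luciferase light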
BaF3 tox: parental Ba/F3 cell viability inhibition, counter-screen for JAK2V617F inhibitor project, murine pro-B, CellTiter-Glo luminescence; 220,000 tested, 1.1% active; CellTiter-Glo ATP luminescence; inhibition, % at 5.6 µM;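 active means inhibition above a per-campaign cutoff, the mean inhibition of all tested compounds plus 3 SD, cut at about 27% in these data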
Ba/F3 V617F tox: reduced viability of JAK2V617F-dependent Ba/F3 cells, primary screen, JAK2V617F inhibitor project, cell-based, Ba/F3 EpoR-JAK2V617F, luminescence | ATP luminescence | inhibition, % at 5.6 µM | 220,000 tested, 1.1% active;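 active means inhibition above the campaign mean plus 3 SD over all tested compounds, cut at about 24% in these data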;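 further: cytokine-independent growth of Ba/F3 cells driven by EpoR plus mutant JAK2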
KLF5 confirm: KLF5 expression inhibitors, confirmation, DLD-1 cells, luminescence; shares compounds with KLF5 inh; DLD-1 KLF5 promoter firefly luciferase reporter; inhibition, % at 4 µM; 610 tested, 79% active; AID 1834, 2009;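 active means inhibition above a set limit taken from the earlier primary screen, cut at about 63% in these data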
IEC-6 tox-2: cytotoxicity in rat IEC-6 cells, cytotoxicity control for KLF5 inhibitor project, cell-based, luminescence, triplicate. shares compounds with KLF5 inh. AID 1905, 2009. 610 tested, 56% active. inhibition, % at 4 µM. IEC-6 rat intestinal cells, viability luminescence; in the data active means inhibition above about 23%;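 further: cells exposed to compounds for 48 hours before viability read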
IEC-6 cytotox cf: cytotoxic compounds in IEC-6 epithelial cells, confirmation, cytotoxicity control, cell-based, luminescence; shares compounds with IEC-6 tox-1; IEC-6 rat intestinal epithelial viability; inhibition, % at 5 µM; 1,900 tested, 63% active; AID 1907, 2009
A number is an active result; – = inactive; · = no result given. Unless noted, no stated cut-off is given here; in the data, active means inhibition above about 22%; inactive means the rest.

SMILES	IEC-6 tox-1	aSyn UTR inh	APP 5UTR inh	KLF5 inh	BaF3 tox	Ba/F3 V617F tox	KLF5 confirm	IEC-6 tox-2	IEC-6 cytotox cf
COc1ccc(OC)c(Nc2c3c(nc4ccccc24)CCC3)c1	85	106	·	64	·	·	111	63	58
Cc1cccc(-c2ocnc2C(=O)Nc2ccccc2NC(=O)c2ccccn2)c1	–	–	·	–	·	·	·	·	·
COc1ccc(/C=C/C(=O)c2cc(F)ccc2OC(=O)c2ccccc2OC)cc1OC	52	68	89	70	–	–	84	40	41
Clc1cccc(CN2CCN(Cc3ccco3)CC2)c1	–	–	·	–	·	·	·	·	·
COC(=O)c1ccc(C(=O)NC2CCCc3c2cnn3-c2ccc(C)c(C)c2)cc1 (configuration not stated)	76	104	·	68	·	·	76	55	58
COC(=O)C1CC23C=CCN4CCC5(c6ccccc6NC15C2C)C43 (configuration not stated)	88	94	·	62	·	·	79	59	59
CCCCOC(=O)/C=C\C(=O)NC(N)=O	–	–	·	–	–	–	·	·	·
COc1ccc2c(c1)C=C([C@@H]1C[C@H]3CN(c4ccccc4)C(=O)[C@]34CCCN14)CO2	87	–	–	75	101	99	–	–	–
Cc1c(/C=N\NC(=O)C2COc3ccccc3O2)c2ccccc2n1C (configuration not stated)	80	102	91	74	76	78	82	75	61
COc1ccccc1-c1nnc(NC(=O)c2ccc(S(=O)(=O)N(C)CC3CCCO3)cc2)o1 (configuration not stated)	–	–	·	–	·	·	·	·	·
CCOc1ccccc1NS(=O)(=O)c1ccc(-c2cnc(C3CC3)o2)cc1	90	–	·	78	·	·	83	64	59
Cc1ccc(NC(=O)c2ccc(S(=O)(=O)N3CCOCC3)cc2)c(C)c1	–	–	·	–	·	·	·	·	·
COc1cc(-c2noc(C)c2-c2ccc(N(C)C)nc2)cc(OC)c1OC	93	–	·	76	·	·	85	82	59
C/C(=N\NC(=O)c1n[nH]c2c1CCC2)c1cccs1	81	107	·	75	73	72	71	–	–
CCCCCCCCCC[n+]1cccc2c3ccccc3ccc21	52	–	–	96	92	101	65	38	36
COc1cc(CC(=O)Nc2cc(S(C)(=O)=O)ccc2Cl)cc(OC)c1OC	–	–	–	–	–	–	·	·	·
Nn1c(CN2CCCCC2)nc2ccccc2c1=O	–	–	–	–	–	–	·	·	·
CC[n+]1c(/C=C/c2ccc(OC)c(OC)c2)ccc2ccccc21	–	–	·	–	·	·	·	·	·
COC(=O)c1cc(C(=O)N2CCN(c3ncccn3)CC2)cc([N+](=O)[O-])c1	–	–	·	–	·	·	·	·	·
CCN(CC)c1ccc(-c2nn3c(-c4ccccc4OC)nnc3s2)cc1	93	83	94	80	87	93	91	72	77
COc1cccc(N2CCN(C(=O)c3ccc(CS(=O)c4ccc(C)cc4)o3)CC2)c1 (configuration not stated)	85	97	·	74	·	·	92	85	59
O=C(Nc1nc2ccccc2[nH]1)c1ccccc1F	43	108	–	76	46	50	75	46	57
CN1C(=O)C(C)(C)c2cc(S(=O)(=O)N3CCCC3C(=O)NCc3ccccc3Cl)ccc21 (configuration not stated)	–	–	·	–	·	·	·	·	·
COc1cc2c(cc1OC)C(C)N(C(=O)c1cc(C)on1)CC2 (configuration not stated)	85	97	·	74	·	·	89	54	55
COc1ccc(/C(C)=N/NC(=O)c2nnn(-c3nonc3N)c2CN(C)c2ccccc2)cc1	–	–	·	–	·	·	·	·	·
SMILES	IEC-6 tox-1	aSyn UTR inh	APP 5UTR inh	KLF5 inh	BaF3 tox	Ba/F3 V617F tox	KLF5 confirm	IEC-6 tox-2	IEC-6 cytotox cf
CC(NC(=O)CCSCc1ccccc1F)c1ccccc1 (configuration not stated)	–	–	·	–	·	·	·	·	·
COc1cc2c(c(OC)c1OC)-c1ccc(NC(=O)c3ccccc3)c(=O)cc1[C@@H](NC(C)=O)CC2	87	–	·	77	·	·	64	49	49
COc1cc(C(=O)N/N=C/c2sccc2C)cc(OC)c1OC	89	114	92	70	84	80	86	63	65
CN1CCN(C(=O)C2CCCN(S(=O)(=O)c3ccc(Br)cc3)C2)CC1 (configuration not stated)	–	–	·	–	·	·	·	·	·
O=C(N/N=C/c1cc(Br)cc(Br)c1O)c1ccncc1	24	–	–	78	–	–	88	40	–
NS(=O)(=O)c1ccc(N=Nc2ccc(O)c3ncccc23)cc1	46	64	·	80	·	·	74	–	–
COc1ccc(S(=O)(=O)N(Cc2ccccc2)c2ccccc2C(=O)O)cc1	–	–	·	–	·	·	·	·	·
O=C1/C(=C/c2ccccc2)CCCc2ccccc21	–	–	–	–	–	–	·	·	·
COc1cc(-c2nnc3n2N=C(c2ccccc2)CS3)cc(OC)c1OC	77	63	94	79	81	74	73	69	67
Cc1cc(NS(=O)(=O)c2ccccc2)n(-c2ccccc2)n1	–	–	–	–	–	–	·	·	·
COc1ccc(/C=C/C(=O)c2cc(F)ccc2OC(=O)c2ccc(OC)c(OC)c2)cc1OC	–	–	–	–	–	–	·	·	·
NC(=O)c1ccc[n+](CC(=O)c2ccc(NC(=O)c3ccccc3)cc2)c1	–	–	·	–	·	·	·	·	·
Cc1ccc2c(COC(=O)c3ccccc3F)cc(=O)oc2c1	–	–	·	–	·	·	·	·	·
O=C(N/N=C(\c1ccccc1)c1cccnc1)c1cccc(F)c1	100	80	·	68	·	·	84	75	80
O=C(NCCc1ccccc1Cl)C1CCC(=O)N(Cc2ccc(Cl)cc2)C1 (configuration not stated)	–	–	·	–	·	·	·	·	·
Cn1c2c(c(=O)n(C)c1=O)C(C(F)(F)F)(C(F)(F)F)N=C(c1ccc(Cl)cc1)N2	37	99	51	81	86	95	84	57	92
CC(=O)N1c2ccccc2Nc2ccccc21	–	–	–	–	–	–	·	·	·
CCC1(c2ccccc2)NC(=O)N(CC(=O)N(C)Cc2ccccc2)C1=O (configuration not stated)	–	–	·	–	·	·	·	·	·

High-throughput results: PubChem, several laboratories
